Sampled rows, rich in hits. Any-hit rate of the full collection: about 6.4%.
Gal4-VP16 FLuc – counter-screen for ROR gamma inhibitors: Gal4-VP16 reporter. Drosophila S2 Gal4-VP16 UAS-luciferase, luminescence, 20 h. Potency, µM (highest dose often 53.6 µM), inactives show at the highest dose activity, negative = inhibition, actives largely listed as inhibitors. 310,000 tested, 3.5% active;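 note: Gal4-VP16 expression switched on by copper sulfate through the metallothionein promoter; nearly all actives have a fitted effect of over 50% in size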
RORgamma inh – ROR gamma (mouse) transcription inhibition; P51450; Drosophila S2 Gal4-RORgamma UAS-luciferase reporter, 20 h; Potency, µM (highest dose often 53.6 µM), inactives show at the highest dose activity change, negative = inhibition, most hits filed as inhibitors; 310,000 tested, 5.4% active; AID 2551; note: nearly all actives have a fitted effect of over 60% in size
Target sequence (P51450 whole entry, looked up, the tested form may be a part): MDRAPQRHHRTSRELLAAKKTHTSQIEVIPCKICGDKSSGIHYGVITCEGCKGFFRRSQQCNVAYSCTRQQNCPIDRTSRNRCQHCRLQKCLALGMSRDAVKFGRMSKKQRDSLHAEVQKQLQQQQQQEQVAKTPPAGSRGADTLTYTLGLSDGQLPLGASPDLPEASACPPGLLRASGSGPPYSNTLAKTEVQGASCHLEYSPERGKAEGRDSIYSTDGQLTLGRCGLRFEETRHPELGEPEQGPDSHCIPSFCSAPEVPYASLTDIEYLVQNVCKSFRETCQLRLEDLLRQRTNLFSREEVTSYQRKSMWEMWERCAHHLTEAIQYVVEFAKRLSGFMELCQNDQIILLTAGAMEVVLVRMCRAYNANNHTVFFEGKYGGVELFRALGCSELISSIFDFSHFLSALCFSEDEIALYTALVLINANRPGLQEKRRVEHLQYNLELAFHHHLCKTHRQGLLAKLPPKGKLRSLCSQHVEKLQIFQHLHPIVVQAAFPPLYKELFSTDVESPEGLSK
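Luciferase reporter read in Schneider cells carrying Gal4-RORγ (mouse) and UAS-Photinus luciferase; cells given compound 1 h before 700 uM copper sulfate induction, then incubated 20 h at ambient temperature.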
Luc counter – blocks Kinase-Glo luciferase, a counter-screen artifact; Kinase-Glo luciferase, ATP luminescence, 8 min; Potency, µM (titrated, usually from 38.3 µM), for the others: at the top dose activity change, negative = inhibition, actives largely listed as inhibitors; 200,000 tested, 0.28% active; AID 1379; note: nearly all actives have a fitted effect of over 60% in size
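Kinase-Glo luciferase light output from ATP and luciferin was measured with 10 uM ATP, within the enzyme's linear range. Buffer: 50 mM imidazole pH 7.2, 50 mM KCl, 7 mM MgCl2, 0.01% Tween 20, 0.05% BSA; luminescence read after 8 min at ambient temperature.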
Numbers without * were called inactive; ? = inconclusive; · = not tested or not shown; [ ] = dose if it differs, or a comment. Calls come from the whole dose curve; as a rule, active = well fitted curve in the direction sought with a large enough effect; inconclusive = small, poorly fitted or top-dose-only effect, or another doubt; inactive = no such curve, though single readings can be large; an effect the other way counts as inactive or inconclusive. % is set by controls: 0 for no effect and ±100 for the full control effect; potency is the fitted concentration of half-maximal effect.

SMILES	Gal4-VP16 FLuc	RORgamma inh	Luc counter
N=C1/C(=C/c2cccn2Cc2ccc(Cl)cc2)C(=O)N=C2SC=CN12	5µM*	4µM*	6%
CC(=O)Nc1ccc(S(=O)(=O)N(C)CC(=O)OCCOc2cccc(C)c2)cc1	-8%	-4%	·
COc1cccc(NC(=S)N2CCn3cccc3C2c2cccnc2)c1 (stereo unspecified)	2%	-11%	3%
O=C(COC(=O)/C=C/c1cccs1)NC1CC1	-17%	-4%	1%
Cc1ccc(C)c(NC(=S)NNC(=O)c2csc(C(C)C)c2)c1	-2%	?	1%
O=C(CC1NCCC[C@H]1O)Cn1cnc2cc(Br)c(Cl)cc2c1=O (stereo partly specified)	6%	0%	·
COc1ccc(Cl)cc1NC(=S)NNC(=O)c1cccnc1	-10%	-38%	·
CCOC(=O)Cn1ccc(NC(=O)COc2ccc(F)cc2)n1	0%	-7%	·
Cc1cc(C2(c3ccc(O)c(C)c3)OC(=O)c3ccccc32)ccc1O	-1%	9%	2%
COc1ccc(C(CC(=O)N2CCCC(C)C2)c2c(O)cc(OC)cc2OC)cc1 (stereo unspecified)	14%	2µM*	·
CC(C)(C)N(Cc1ccccc1)C(=O)c1cccs1	-5%	32%	·
O=C(Nc1nnc(-c2cccs2)o1)c1ccc(S(=O)(=O)N2CCOCC2)cc1	1.6µM*	0.71µM*	1%
COc1ccc(CN2CCSCC2)c(C)c1C	-6%	-13%	·
CC(C)(C)C(=O)NC(=S)NNC(=O)C(c1ccccc1)c1ccccc1	11µM*	2.8µM*	0%
CNC(=O)C1(C(F)(F)F)C/C(=C\CCO)CCCO1 (stereo unspecified)	14%	21%	·
S=c1nc[nH]c2c1ncn2Cc1ccco1	·	·	-5%[7.66 µM]
O=C(CN1CCN(c2ccccc2F)CC1)Nc1ccc2c(c1)CCC2	22µM*	-35%	2%
O=C(Nc1cccc(-c2nnc(-c3ccco3)o2)c1)c1ccccc1	-5%	-3%	2%
COc1ccc(C2/C=C\CN(S(=O)(=O)c3ccc(C)cc3)C(Cc3ccccc3)C(=O)N2Cc2ccc(F)cc2)cc1 (stereo unspecified)	-11%	10µM*	·
CCCCc1cc(=O)oc2cc(C)cc(OCC(=O)NC(Cc3ccc(Cl)cc3)C(=O)O)c12 (stereo unspecified)	-8%	6%	·
Cc1ccccc1CC1SC(N=C(N)N)=NC1=O (stereo unspecified)	-9%	31%[1.91 µM]	·
COc1ccc(C(=O)NNC(=S)NC(=O)c2cccs2)cc1	-29%	?	·
Oc1c(Br)cc(Br)cc1CN(Cc1cc(Br)cc(Br)c1O)C1CCCCC1	·	·	-6%[7.66 µM]
Cc1ccc2c(c1)Oc1ccc(NC(=O)CCl)cc1C(=O)N2	18µM*	10µM*	0%
Cc1cccc(N/C(=N/S(=O)(=O)c2ccccc2)c2ccccc2)n1	-12%	17%	·
SMILES	Gal4-VP16 FLuc	RORgamma inh	Luc counter
S=C(NCC(c1cccnc1)N1CCOCC1)NC1CCCCC1 (stereo unspecified)	-7%	-15%	·
COc1cccc(-c2c(C#N)c(N)nc3c2c(C)nn3-c2ccccc2)c1O	-9%	6%	·
O=C(CSc1nnc(CNC(=O)c2ccco2)o1)Nc1nc2ccccc2s1	10µM*	2.5µM*	-2%
CC1=C/C(=N\NC(=S)NCc2ccccc2)CC1	3.2µM*	0.56µM*	0%
Cc1ccc(Cn2ncc3c(NN)ncnc32)cc1	?	13µM*	·
N/C(=N\O)c1ccc(N2CCN(c3ncccc3C(F)(F)F)CC2)nc1	6%	2%	·
O=[N+]([O-])c1ccc(/C=N/NC(=S)Nc2ccccc2C(F)(F)F)o1	?	11µM*	2%
C/C(=N\O)C(=O)NCc1ccccn1	·	7%[0.365 µM]	-1%
CN(CCC#N)C(=S)NC(=O)c1ccc(S(=O)(=O)N2CCOCC2)cc1	?	5µM*	0%
Cc1onc(-c2ccccc2Cl)c1C(=O)NNC(=O)c1ccccc1F	-1%	-3%	·
COc1ccc(-c2oc3cccnc3c2/C=C/c2ccc(OC)c(OC)c2)cc1	16%	2%	·
COc1cc(/C=N/n2cnnc2)ccc1OC(=O)c1ccncc1	?	?	1%
Cc1ccc(-n2c(C)cc(C(=O)COC(=O)C3=NNC(=O)CC3)c2C)cc1	4%	18%	0%
COc1ccc(Cc2nnc(SCC(=O)Nc3ncc(C)s3)o2)cc1	?	-2%	2%
CS(=O)(=O)c1nc(S(=O)(=O)c2ccc(Cl)cc2)c(NCc2ccccn2)s1	-8%	11%	·
Cc1ccccc1NC(=O)c1cccc(N2C(=O)C3C4CC(C(Br)C4Br)C3C2=O)c1 (stereo unspecified)	4%	0%	·
Cn1c(=O)c(CCc2ccccc2)nc2cnc(Oc3ccccc3)nc21	-2%	27%	-3%
CC1CCC(C(C)C)C(OC(=O)COC(=O)c2ccc(N)cc2)C1 (stereo unspecified)	16µM*	32%	4%
CSc1ccc(/C=C/C(=O)c2ccc(O)cc2)cc1	1.1µM*	0.5µM*	-18%
C/C(=N\NC(=S)NCc1ccccc1)c1ccccc1F	-9%	1.3µM*	0%
O=C(Nc1ccccc1)N(CCN1CCOCC1)Cc1ccccc1F	12%	?	-1%
CC(=O)N1CCc2cc(S(=O)(=O)Nc3ccc(C)cc3)ccc21	-23%	?	·
CSCC(=O)NC1CCCc2c1cnn2-c1ccc(C)c(C)c1 (stereo unspecified)	-14%	22%	·
CCOC(=O)CCN1C(=O)[C@H]2[C@H]3[C@H](O)[C@H](O)C/C(=N/OC/C=C(\C)CCC=C(C)C)[C@H]3CC[C@@H]2C1=O	-7%[10 µM]	-5%[10 µM]	·
C=CCNC(=O)CC(=O)N/N=C/c1cccc(C)c1	-14%	-11%	0%
SMILES	Gal4-VP16 FLuc	RORgamma inh	Luc counter
CC1(C)OCC(CSC2=C(SCC3COC(C)(C)O3)C(=O)c3ncccc3C2=O)O1 (stereo unspecified)	16µM*	11µM*	-8%
COCCN(Cc1cc2cc(C)ccc2n2nnnc12)C(=S)Nc1cccc(C)c1	-10%	?	1%
Cc1nc2cnc(N3CCNCC3)nc2n(C2CC2)c1=O	-1%	-16%	-4%
Cc1cc(C)cc(NC(=O)C(OC(=O)c2ccc([N+](=O)[O-])o2)c2ccccc2)c1 (stereo unspecified)	-19%	?	-1%
Cn1c(/C(C#N)=C(\O)c2cc(Cl)sc2Cl)nc2ccccc21	4.5µM*	4.5µM*	·
CCCOc1ccc(CSCCNC(=S)Nc2ccccc2)cc1	?	2.8µM*	2%
O=c1c(C=NCCN2CCNCC2)c(-c2ccccc2)[nH]n1-c1ccc([N+](=O)[O-])cc1	25%	-15%	-5%
COc1ccccc1CNC(=O)c1c(-c2ccccc2Cl)noc1C	-3%	-3%	·
O=C1[C@H]2[C@H]3[C@H](O)[C@H](O)C/C(=N/OCc4ccccc4)[C@@H]3CC[C@@H]2C(=O)N1C1CCCCC1	-6%[10 µM]	3%[10 µM]	·
Cc1cc(C)c2c(=O)n(CC(=O)N3CCC(Cc4ccccc4)CC3)sc2n1	4µM*	?	6%
COc1ccc(N(C)C(=O)c2oc(=O)c3ccccc3c2-c2ccccc2)c(OC)c1	-1%	15%	·
NC(=O)c1cnn2c(-c3ccc(Cl)cc3Cl)ccnc12	-21%	24%	·
c1ccc(-c2nn[nH]n2)nc1	-12%	-2%	·
